Most compounds without a hit are left out; they make up all but 2.8% or so of the library.
MITF TRPM1 inh: MITF TRPM1 promoter inhibition in SK-MEL-5 cells; inhibition, % at 12.5 µM; SK-MEL-5 TRPM1 promoter luciferase, 24 h; actives 0.83% (n = 330,000);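 active = mean inhibition across replicates of 60% or more, whatever share of single replicates reaches that level; inconclusive = some that reach 60%, reason not given; inactive = mean inhibition across replicates below 60%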
KKLEB cytotox: counter-screen for CF NF-kB inhibitors: cytotoxicity. activity change (cytotoxicity), % at 5 µM. AID 602141. actives 0.36% (n = 360,000). KKLEB CF airway cells viability, ATPlite luminescence, overnight; hits give low values; cells stimulated with P. aeruginosa culture filtrate;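 active = corrected activity change at or below -50% at 5 µM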
HIF-2a block: blocks HIF-2a reporter activity; 786-0 RCC cells HIF-2a reporter, luciferase luminescence, overnight; inhibition, % at 18.8 µM; actives 0.72% (n = 360,000); AID 624352;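 active = inhibition of the luminescence signal of 40% or more relative to plate controls, in a single-dose primary screen at 18.75 µM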
Peg3 prom inh-1: Peg3 promoter activity inhibition. inhibition, % at 20 µM. AID 588405. actives 1.7% (n = 360,000). HeLa PEG-Prom luciferase reporter, luminescence, overnight;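 active = inhibition of at least 50% at 20 µM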
Shn3 3UTR inh: Schnurri-3 reporter inhibition in Clone20 osteoblasts; Clone20 osteoblast Shn3 3'UTR firefly luciferase, 24 h; inhibition, % at 12.5 µM; actives 0.52% (n = 360,000); AID 588674;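 active = mean inhibition of at least 75% with every replicate also reaching 75%; inconclusive = mean inhibition at least 75% but some replicate below; inactive = mean inhibition below 75%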;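 also: 0% = median of neutral control wells and 100% = pilot-screen positive control compound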
CF NFkB inh: blocks PAF-induced NF-kB reporter in cystic fibrosis cells | KKLEB NF-kB-GFP reporter, GFP fluorescence overnight | inhibition, % at 5 µM | actives 0.86% (n = 360,000);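 active = at least 50% inhibition at 5 µM, scaled per plate between neutral and stimulator controls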;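 also: PAF is a Pseudomonas aeruginosa culture filtrate used as stimulus; plate controls were PAF-stimulated DMSO wells for no effect and unstimulated DMSO wells for full effect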
Peg3 prom inh-2: Peg3 promoter inhibition confirmation | inhibition, % at 20 µM | HeLa PEG-Prom luciferase reporter, luminescence, overnight | AID 602417 | actives 84% (n = 1,300) | shares compounds with Peg3 prom inh-1;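 active = at 20 µM dose, 40% or more inhibition averaged across four replicates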
CF NFkB inh conf: CF NF-kB inhibition confirmation, single concentration; shares compounds with CF NFkB inh; KKLEB CF airway cells, PAF-induced NF-kB-GFP fluorescence, overnight; inhibition, % at 5 µM; actives 64% (n = 1,300); in the data active = inhibition above about 40%;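 also: stimulus PAF is a Pseudomonas aeruginosa filtrate and not platelet activating factor; plate controls were DMSO wells with stimulus for no effect and unstimulated DMSO wells for full effect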
Mdm2 MdmX conf: Mdm2/MdmX (human) interaction inhibition, confirmed. shares compounds with HIF-2a block. SaOS-2 split-luciferase Mdm2/MdmX complementation, luminescence. inhibition, % at 8 µM. actives 99% (n = 740). AID 504601;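 active = mean inhibition of the luminescence signal across two replicates at or above 26 percent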
Target sequence (O15151 whole entry, looked up): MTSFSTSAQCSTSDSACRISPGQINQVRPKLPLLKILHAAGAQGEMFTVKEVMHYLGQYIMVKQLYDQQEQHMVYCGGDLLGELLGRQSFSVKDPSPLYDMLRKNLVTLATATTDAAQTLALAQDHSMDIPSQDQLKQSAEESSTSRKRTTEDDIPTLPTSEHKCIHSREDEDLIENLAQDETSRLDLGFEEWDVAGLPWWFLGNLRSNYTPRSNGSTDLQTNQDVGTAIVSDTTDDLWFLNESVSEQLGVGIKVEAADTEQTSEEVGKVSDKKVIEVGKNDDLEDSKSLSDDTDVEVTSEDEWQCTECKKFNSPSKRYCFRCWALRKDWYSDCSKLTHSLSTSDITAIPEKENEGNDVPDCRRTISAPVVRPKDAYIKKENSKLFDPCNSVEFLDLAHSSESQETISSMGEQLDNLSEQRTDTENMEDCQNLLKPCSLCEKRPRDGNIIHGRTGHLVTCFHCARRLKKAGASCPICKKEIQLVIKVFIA
Target sequence (Q00987 whole entry, looked up): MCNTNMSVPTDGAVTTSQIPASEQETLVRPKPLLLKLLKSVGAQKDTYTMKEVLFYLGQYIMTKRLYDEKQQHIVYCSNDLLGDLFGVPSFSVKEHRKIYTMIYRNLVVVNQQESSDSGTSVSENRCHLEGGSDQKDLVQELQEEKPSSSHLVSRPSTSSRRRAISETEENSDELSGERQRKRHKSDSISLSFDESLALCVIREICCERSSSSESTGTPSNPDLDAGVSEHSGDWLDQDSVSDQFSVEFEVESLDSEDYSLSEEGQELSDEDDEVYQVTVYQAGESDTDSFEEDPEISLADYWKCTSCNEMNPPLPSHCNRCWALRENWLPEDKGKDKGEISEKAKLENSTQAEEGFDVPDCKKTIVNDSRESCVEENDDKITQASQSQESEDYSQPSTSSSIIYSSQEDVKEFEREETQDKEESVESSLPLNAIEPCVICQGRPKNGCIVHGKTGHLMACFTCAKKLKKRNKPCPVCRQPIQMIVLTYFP
HIF-2a inh conf: HIF-2a inhibition, single concentration confirmation; shares compounds with HIF-2a block; 786-0 RCC cells, HIF-2a luciferase reporter luminescence, overnight; inhibition, % at 18.8 µM; actives 56% (n = 1,800);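 active = mean inhibition across four replicates of at least 40 percent at the single tested concentration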
HIF-1a cs: inhibits HIF-1a reporter, a counter-screen for HIF-2a inhibitors; inhibition, % at 18.8 µM; AID 651589; actives 72% (n = 1,800); MiaPaCa-2 HIF-1a luciferase reporter, desferoxamine, overnight; shares compounds with HIF-2a block;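 active = mean inhibition of the reporter signal across four replicates at the single tested dose of 50% or more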
Starred values were filed as active, the others as inactive; ? = inconclusive; . = not tested or not shown.

SMILES	MITF TRPM1 inh	KKLEB cytotox	HIF-2a block	Peg3 prom inh-1	Shn3 3UTR inh	CF NFkB inh	CF NFkB inh conf	others
CN(C)CC(C(=O)Cc1ccccc1)c1ccccc1 (stereo not drawn)	41	-40	97*	101*	95*	59*	-41	HIF-2a inh conf=22;HIF-1a cs=106*
C[C@H]1CCC[C@@H](O)CCC/C=C/c2cc(O)cc(O)c2C(=O)O1	10	0	-6	64*	-15	51*	46*
COC(=O)C1=C(c2ccc(F)cc2OCc2ccccc2)C[C@@H]2CC[C@H]1N2C(=O)NCc1ccccc1Br	10	-7	15	19	62	2	.
CC(CC(C#N)(c1ccccc1)c1ccccc1)N1CCOCC1 (stereo not drawn)	-22	-2	-9	3	16	6	.
COc1cc(/C=C2\C[C@H]3[C@@H]4CC=C5C[C@@H](N6CCCC6)CC[C@]5(C)[C@H]4CC[C@]3(C)[C@H]2O)cc(OC)c1OC	6	-8	4	3	2	13	.
COc1ccc(OCC(=O)N2CCN(CC3CC4C=CC3C4)CC2)cc1 (stereo not drawn)	2	-2	8	21	8	4	.
CCS(=O)(=O)Nc1cccc(C(=C2CCCCC2)c2cnc[nH]2)c1	3	-8	-1	20	-13	0	.
COc1ccc(C(CNC(=O)Cc2ccc(Cl)c(Cl)c2)N2CCCCC2)cc1 (stereo not drawn)	-16	-6	19	6	-4	-5	.
Cc1ccc(/C=C2/C(=O)NC(=O)N(CC3CCCO3)C2=O)s1 (stereo not drawn)	1	-14	7	11	8	20	.
N#Cc1c(Br)n(C2OC(CO)C(O)C2O)c2ncnc(N)c12 (stereo not drawn)	36	-24	-13	61*	35	73*	84*
COC(=O)C1=C(c2c(C)noc2C)C[C@@H]2CC[C@H]1N2C(=O)NCC1CC1	-2	-5	9	-5	-19	7	.
O=c1[nH]c2ccccc2n1C1CCN(C(c2cc3ccccc3o2)c2nnnn2-c2ccc3c(c2)OCCO3)CC1 (stereo not drawn)	.	-35	-3	98*	36	80*	106*
Cc1ccc(-n2cc(CNC(C)Cc3cnccn3)c(-c3cccc(C)c3)n2)cc1 (stereo not drawn)	-17	-6	-28	-11	6	3	.
NC(=Nc1ccccc1)NN=Cc1c[nH]c2ccccc12	88*	-45	-14	33	42	67*	55*
NC(=O)c1c(Br)n(C2OC(CO)C(O)C2O)c2ncnc(N)c12 (stereo not drawn)	51	-30	21	44	-10	61*	61*
COc1ccc(C(c2nnnn2-c2ccc(OC)cc2)N2CCC(n3c(=O)[nH]c4ccccc43)CC2)cc1 (stereo not drawn)	.	-39	-20	68*	7	92*	90*
CCC(C)(O)C(=O)OC1C(=O)OC2CC3C(C)=CC(O)C(O)C3(C)C3C4(O)OCC23C1C(C)C4O (stereo not drawn)	.	5	46*	95*	5	35	.	HIF-2a inh conf=45*;HIF-1a cs=102*
CNc1cc(Cl)c2nonc2c1[N+](=O)[O-]	96*	-46	95*	107*	90*	84*	29	HIF-2a inh conf=93*;HIF-1a cs=106*
COc1ccc(Oc2cc(NC(=O)c3nn(C)cc3[N+](=O)[O-])cc([N+](=O)[O-])c2)cc1	81*	-42	94*	104*	?	59*	108*	Mdm2 MdmX conf=84*
COC(=O)c1cc(C(O)(C(=O)OC)C(F)(F)F)c(/N=C/N(C)C)s1 (stereo not drawn)	12	-5	14	-3	-30	6	.
COc1cc(C2c3cc4c(c(O)c3CC3COC(=O)C32)OCO4)cc(OC)c1OC (stereo not drawn)	41	-11	20	-19	-1	51*	90*
CNC(=O)Oc1ccccc1C1CCCCC1	-9	-15	6	14	17	19	.
CC(=O)O[C@H]1[C@H]2O[C@]23[C@@H]2CC[C@]4(O)C[C@@H](O)CC[C@]4(C)C2CC[C@]3(C)[C@H]1c1ccc(=O)oc1 (stereo partly drawn)	79*	-54*	76*	101*	12	82*	.	Mdm2 MdmX conf=87*;HIF-2a inh conf=43*;HIF-1a cs=106*
CNc1ccc2oc(C[C@H]3O[C@@]4(CC[C@H]3C)O[C@H]([C@H](C)C(=O)c3ccc[nH]3)[C@H](C)C[C@H]4C)nc2c1C(=O)O	102*	-55*	87*	91*	97*	36	.	Mdm2 MdmX conf=102*
CCOC(=O)c1cnc(SCc2ccc(Cl)c(Cl)c2)nc1N1CC1	34	-41	-12	31	31	67*	38
SMILES	MITF TRPM1 inh	KKLEB cytotox	HIF-2a block	Peg3 prom inh-1	Shn3 3UTR inh	CF NFkB inh	CF NFkB inh conf	others
COc1cccc(C2CC3C(=O)C=CC2N3Cc2ccccc2)c1 (stereo not drawn)	23	0	48*	68*	25	17	.	Peg3 prom inh-2=71*;HIF-2a inh conf=57*;HIF-1a cs=47
CC1c2ccccc2-n2nncc2CN1C (stereo not drawn)	-3	3	13	-11	-1	-13	.
C[C@H](CO)N1C[C@H](C)[C@@H](CN(C)C(=O)Oc2ccc3ccccc3c2)OCc2cnnn2CCCC1=O	.	-4	6	-1	-7	4	.
CC1([N+](=O)[O-])COP(=O)(Nc2ccc(Cl)cc2)OC1 (stereo not drawn)	-14	-4	19	-3	-9	-2	.
Oc1ccc(Br)cc1CN1CCN(c2ccccc2)CC1	3	-27	2	13	-6	62*	13
CC(C)[C@]12CC(=O)[C@H](C)[C@H]1C2	7	-1	-5	7	3	-5	.
Nc1ccc(Cc2ccc(N)cc2)cc1	2	-1	0	-9	-5	-12	.
COC(=O)C1=C(c2ccc(-c3ccccc3)c(F)c2)C[C@@H]2CC[C@H]1N2C(=O)N1CCCC1	17	-1	23	17	83	15	.

Compound activity from PubChem BioAssay.
